# Laboratory results taken from PubChem BioAssay (NCATS).
# Where “and” joins values, the source holds several entries; their conditions need not be identical. Identical values can stand only once. Records with an inconclusive call do not appear. A call without a number means that no potency is given here. Calls of active or inactive are those of the source. Unless noted, calls follow the shape of the dose curve; as a rule, active = well fitted curve in the direction sought with a large enough effect; inconclusive = small, poorly fitted or top-dose-only effect, or another doubt; inactive = no such curve, though single readings can be large; an effect the other way counts as inactive or inconclusive.
# What was measured:
# [1] = target: Cytochrome P450 2D6 (Homo sapiens) (UniProt P10635); experiment: Cytochrome P450 family 2 subfamily D member 6 (CYP2D6) small molecule antagonists: luciferase biochemical (cell-free) qHTS assay (AID 1645840; active = well fitted curve in the direction sought with a large enough effect in the repeat runs; an effect the other way counts as inactive or inconclusive; also: nearly all actives have a fitted effect of over 55% in size; also: potency is read from the fitted curve at half-maximal effect)
# Procedure, shortened: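 P450-Glo CYP2D6 system: proluciferin substrate converted by enzyme to luciferin, read by luminescence proportional to activity. Enzyme-substrate mix with compound 10 min at room temperature, then NADPH regeneration 1 h before detection reagent.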
# [2] = Primary qHTS for inhibitors of nuclear receptor binding SET domain protein 2 (NSD2) in an isogenic RCH-ACV NSD2 p.E1099K mutant (9B) (AID 1645876); also: nearly all actives have a fitted effect of over 70% in size; also: potency is read from the fitted curve at half-maximal effect
# [3] = Primary qHTS for inhibitors of nuclear receptor binding SET domain protein 2 (NSD2) in an RCH-ACV wild type WT cells (2C) (AID 1645877); also: nearly all actives have a fitted effect of over 70% in size; also: potency is read from the fitted curve at half-maximal effect
# [4] = target: Glutathione peroxidase 1 (Homo sapiens) (UniProt P07203); experiment: Primary qHTS Assay for Inhibitors of Recombinant Selenoprotein Glutathione Peroxidase 1 (GPX1) (AID 1845191); also: nearly all actives have a fitted effect of over 65% in size; also: potency is read from the fitted curve at half-maximal effect
# Procedure, shortened: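 NADPH consumption tracked by fluorescence at 340/450 nm between t=0 and t=15 min, room temperature. Final mix: 10 nM GPX1, 100 nM glutathione reductase, 1 mM GSH, 0.5 mM NADPH, 0.5 mM cumene hydroperoxide, 0.01% BSA; 30 min compound–enzyme preincubation.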
# [5] = NCATS anti-infectives library activity on HEK293 viability as a counter-qHTS vs the C. elegans viability qHTS (AID 1745854)
# Procedure, shortened: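 Cytotoxicity counter-screen to a worm viability qHTS: CellTiter-Glo luminescence read 10 min after reagent addition. Compounds (final up to 41.7 uM, a 1:5 dilution series) incubated 24 hr at 37C with 1,500 HEK293 cells per well; digitonin control.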
# [6] = target: Cytochrome P450 2C9 (Homo sapiens) (UniProt P11712); experiment: Cytochrome P450 family 2 subfamily C member 9 (CYP2C9) small molecule antagonists: luciferase biochemical (cell-free) qHTS assay (AID 1645842; active = well fitted curve in the direction sought with a large enough effect in the repeat runs; an effect the other way counts as inactive or inconclusive; also: potency is read from the fitted curve at half-maximal effect; nearly all actives have a fitted effect of over 55% in size)
# Procedure, shortened: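 P450-Glo CYP2C9 system: proluciferin substrate with enzyme in mix containing 0.4% BSA, 10 min at room temperature, then NADPH regeneration solution added and incubated 1 h at 37C. Detection reagent stopped reaction; luminescence read after 20 min as RLU.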
# [7] = target: N-terminal Xaa-Pro-Lys N-methyltransferase 1 (Homo sapiens) (UniProt Q9BV86); experiment: Confirmatory qHTS for Inhibitors of N-terminal methyltransferase 1 (NTMT1): MTaseGlo Assay (AID 1645874); also: potency is read from the fitted curve at half-maximal effect; nearly all actives have a fitted effect of over 65% in size
# Procedure, shortened: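 MTase-Glo luminescence measured SAH formed by 125 nM NTMT1 from 100 uM SAM and 1 uM SPKRIA peptide over 30 min at room temperature, following 15 min compound preincubation. Percent inhibition against no-enzyme and DMSO controls gave 4-parameter Hill fits.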
# [8] = target: Catechol O-methyltransferase (Homo sapiens) (UniProt P21964); experiment: Confirmatory Screen for Target Class Profiling of Small Molecule Inhibitors of Methyltransferases (AID 1745852; calls by dose curve; also: potency is read from the fitted curve at half-maximal effect); settings: MTase-Glo luminescence, SAH detection, recombinant enzyme; measured here: COMT max response; stronger effect = lower value
# [9] = target: Guanidinoacetate N-methyltransferase (Homo sapiens) (UniProt Q14353); experiment: as above; settings: activity change, negative = inhibition: at 57.3 µM (top of the series) unless noted
# [10] = target: Nicotinamide N-methyltransferase (Homo sapiens) (UniProt P40261); experiment: as above; settings: MTase-Glo luminescence, SAH detection, recombinant enzyme; measured here: NNMT max response; stronger effect = lower value
# [11] = target: Phenylethanolamine N-methyltransferase (Homo sapiens) (UniProt P11086); experiment: as above; settings: MTase-Glo luminescence, SAH detection, recombinant enzyme; measured here: PNMT max response; stronger effect = lower value
# [12] = NCATS anti-infectives library activity on the primary C. elegans qHTS viability assay (AID 1745855; calls by dose curve; also: potency is read from the fitted curve at half-maximal effect)
# Procedure, shortened: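 GFP read-out by 488 nm laser cytometry at day 0, 3 and 7, gated on object perimeter, area and peak intensity, scored viability of PE254-GFP-FLuc worms exposed to compound in S medium with bacterial capsules at 21 °C.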
# [13] = target: Cytochrome P450 3A4 (Homo sapiens) (UniProt P08684); experiment: Cytochrome P450 family 3 subfamily A member 4 (CYP3A4) small molecule antagonists: luciferase qHTS assay (AID 1645841; active = well fitted curve in the direction sought with a large enough effect in the repeat runs; an effect the other way counts as inactive or inconclusive; also: nearly all actives have a fitted effect of over 45% in size)
# Procedure, shortened: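 Luminescent CYP3A4 activity readout: compounds plus enzyme-substrate mix 10 min at room temperature, reaction started with NADPH regenerating system for 1 h, stopped with detection reagent, read after 20 min. Ketoconazole served as control.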
# Phenylethanolamine N-methyltransferase (Homo sapiens), sequence (P11086 whole entry, looked up): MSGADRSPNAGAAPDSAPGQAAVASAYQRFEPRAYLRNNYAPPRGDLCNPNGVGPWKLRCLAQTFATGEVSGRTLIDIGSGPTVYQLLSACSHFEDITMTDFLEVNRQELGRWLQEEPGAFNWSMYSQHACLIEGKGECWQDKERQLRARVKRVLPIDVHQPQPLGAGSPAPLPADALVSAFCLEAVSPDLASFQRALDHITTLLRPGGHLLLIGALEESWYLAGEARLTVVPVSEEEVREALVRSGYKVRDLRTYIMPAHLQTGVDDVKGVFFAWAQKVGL
# Glutathione peroxidase 1 (Homo sapiens), sequence (P07203 whole entry, looked up): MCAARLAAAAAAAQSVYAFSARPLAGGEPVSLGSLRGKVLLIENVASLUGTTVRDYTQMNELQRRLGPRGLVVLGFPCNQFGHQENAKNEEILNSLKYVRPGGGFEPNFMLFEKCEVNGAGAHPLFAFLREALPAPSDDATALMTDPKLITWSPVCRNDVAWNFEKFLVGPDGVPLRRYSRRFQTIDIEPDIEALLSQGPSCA
# Cytochrome P450 2C9 (Homo sapiens), sequence (P11712 whole entry, looked up): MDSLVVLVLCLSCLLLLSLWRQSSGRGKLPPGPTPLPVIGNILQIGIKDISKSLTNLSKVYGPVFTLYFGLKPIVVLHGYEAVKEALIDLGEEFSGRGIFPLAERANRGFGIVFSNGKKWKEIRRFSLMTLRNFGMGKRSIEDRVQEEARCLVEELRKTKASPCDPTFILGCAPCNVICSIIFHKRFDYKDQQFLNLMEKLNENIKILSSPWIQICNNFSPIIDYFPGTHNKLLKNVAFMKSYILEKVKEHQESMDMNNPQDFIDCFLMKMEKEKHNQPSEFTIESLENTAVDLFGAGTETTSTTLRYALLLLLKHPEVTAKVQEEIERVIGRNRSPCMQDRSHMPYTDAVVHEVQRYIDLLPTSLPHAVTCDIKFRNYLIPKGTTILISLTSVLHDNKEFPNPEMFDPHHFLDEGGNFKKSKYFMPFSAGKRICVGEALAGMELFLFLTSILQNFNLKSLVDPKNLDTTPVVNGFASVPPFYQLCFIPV
# Nicotinamide N-methyltransferase (Homo sapiens), sequence (P40261 whole entry, looked up): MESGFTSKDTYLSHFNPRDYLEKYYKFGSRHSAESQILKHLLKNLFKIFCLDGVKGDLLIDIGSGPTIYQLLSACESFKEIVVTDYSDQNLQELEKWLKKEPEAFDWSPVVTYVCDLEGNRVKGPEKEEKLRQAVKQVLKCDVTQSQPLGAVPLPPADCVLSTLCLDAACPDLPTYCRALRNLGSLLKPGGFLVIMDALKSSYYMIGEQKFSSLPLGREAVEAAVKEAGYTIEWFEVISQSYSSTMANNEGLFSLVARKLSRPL
# Cytochrome P450 2D6 (Homo sapiens), sequence (P10635 whole entry, looked up): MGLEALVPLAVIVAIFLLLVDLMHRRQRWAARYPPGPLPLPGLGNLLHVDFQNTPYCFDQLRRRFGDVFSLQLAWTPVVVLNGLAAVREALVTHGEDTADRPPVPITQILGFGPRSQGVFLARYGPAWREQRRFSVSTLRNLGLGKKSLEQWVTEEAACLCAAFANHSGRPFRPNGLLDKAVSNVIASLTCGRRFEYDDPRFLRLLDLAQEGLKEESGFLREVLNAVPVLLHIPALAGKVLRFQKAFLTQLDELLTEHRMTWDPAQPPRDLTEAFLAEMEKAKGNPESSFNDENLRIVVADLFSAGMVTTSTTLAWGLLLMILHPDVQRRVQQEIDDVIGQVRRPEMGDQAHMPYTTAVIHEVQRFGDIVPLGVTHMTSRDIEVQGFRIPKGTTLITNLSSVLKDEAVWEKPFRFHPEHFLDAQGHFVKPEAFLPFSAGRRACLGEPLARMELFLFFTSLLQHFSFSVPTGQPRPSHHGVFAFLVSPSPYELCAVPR
# Catechol O-methyltransferase (Homo sapiens), sequence (P21964 whole entry, looked up): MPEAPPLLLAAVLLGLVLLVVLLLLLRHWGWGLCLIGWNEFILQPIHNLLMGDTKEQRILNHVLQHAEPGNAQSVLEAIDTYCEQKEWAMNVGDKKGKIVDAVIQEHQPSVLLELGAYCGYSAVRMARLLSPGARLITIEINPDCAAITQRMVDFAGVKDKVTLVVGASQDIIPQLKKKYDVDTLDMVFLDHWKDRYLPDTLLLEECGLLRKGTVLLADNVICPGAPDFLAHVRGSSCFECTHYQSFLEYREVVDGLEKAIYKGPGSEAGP
# Cytochrome P450 3A4 (Homo sapiens), sequence (P08684 whole entry, looked up): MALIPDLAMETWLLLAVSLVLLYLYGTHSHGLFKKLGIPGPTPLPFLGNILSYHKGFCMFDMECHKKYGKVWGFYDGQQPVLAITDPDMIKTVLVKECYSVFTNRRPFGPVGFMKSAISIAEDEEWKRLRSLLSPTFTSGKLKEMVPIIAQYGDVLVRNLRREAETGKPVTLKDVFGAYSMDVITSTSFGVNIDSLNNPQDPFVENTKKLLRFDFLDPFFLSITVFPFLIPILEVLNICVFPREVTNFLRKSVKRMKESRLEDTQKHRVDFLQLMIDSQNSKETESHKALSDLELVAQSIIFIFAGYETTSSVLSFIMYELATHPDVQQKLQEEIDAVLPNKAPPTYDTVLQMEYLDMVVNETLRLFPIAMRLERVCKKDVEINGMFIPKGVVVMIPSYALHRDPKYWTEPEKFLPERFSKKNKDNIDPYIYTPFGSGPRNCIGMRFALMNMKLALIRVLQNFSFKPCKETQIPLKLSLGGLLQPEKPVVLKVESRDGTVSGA
# N-terminal Xaa-Pro-Lys N-methyltransferase 1 (Homo sapiens), sequence (Q9BV86 whole entry, looked up): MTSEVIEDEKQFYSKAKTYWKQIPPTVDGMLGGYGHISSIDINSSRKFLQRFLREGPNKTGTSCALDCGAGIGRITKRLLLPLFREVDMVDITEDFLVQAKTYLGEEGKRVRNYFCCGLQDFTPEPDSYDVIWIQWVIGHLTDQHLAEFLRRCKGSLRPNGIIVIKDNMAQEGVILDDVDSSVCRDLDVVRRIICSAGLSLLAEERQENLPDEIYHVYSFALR
compound,measurement,setting,value
CCOCc1cc(OC)c(-c2ccc(C[C@H](NC(=O)c3c(F)cccc3F)C(=O)O)cc2)c(OC)c1,Potency,[1],inactive
same,Potency,[2],inactive
same,Potency,[3],inactive
same,Potency,[4],inactive
COc1cc2ncnc(Nc3ccc(O)cc3)c2cc1OC,Potency,[1],inactive
same,Potency,[4],inactive
CC(C)(C)OC(=O)N1CCC(OCc2nc(-c3ccncc3)no2)CC1,Potency,[1],inactive
same,Potency,[2],inactive
same,Potency,[3],inactive
same,Potency,[4],inactive
CCNCc1nc2c(N)nc3ccccc3c2n1CC(C)(C)O,Potency,[1],5.35 µM (active)
same,Potency,[5],inactive
same,Potency,[4],inactive
Cc1cccc(-c2[nH]c(Cc3cccc(C(N)=O)c3)nc2-c2ccc3nccnc3c2)n1,Potency,[1],13.5 µM (active)
same,Potency,[4],inactive
CC(C)(C)CCN1C[C@@H]2C(CNC(=O)c3cc(Cl)cc(Cl)c3)[C@@H]2C1 (stereo not given in full),Potency,[1],3.79 µM (active)
same,Potency,[4],inactive
COc1ccc(-c2nc(-c3ccc(-c4cccc(Cl)c4)o3)[nH]c2-c2ccc(OC)cc2)cc1,Potency,[1],inactive
same,Potency,[4],inactive
CCOc1cc2ncc(C#N)c(Nc3ccc(F)c(Cl)c3)c2cc1NC(=O)/C=C/CN(C)C,Potency,[6],3.79 µM (active)
same,Potency,[7],1.2 µM (active)
same,Potency,[2],459 nM (active) and 742 nM (active)
same,Potency,[3],1.03 µM (active) and 590 nM (active)
same,activity,[8],-96.3%
same,Potency,[9],4.82 µM (active)
same,activity,[10],-82.7%
same,activity,[11],-97.3%
same,Potency,[5],inactive
same,Potency,[12],14.5 µM (active)
same,Potency,[4],inactive
CC(C)C(CO)Nc1nc(Nc2cc(N)cc(Cl)c2)c2ncn(C(C)C)c2n1 (stereo not given),Potency,[1],23.9 µM (active)
same,Potency,[2],6.49 µM (active)
same,Potency,[3],6.49 µM (active)
same,Potency,[4],inactive
CC(Cc1cc2c(c(C(N)=O)c1)N(CCCO)CC2)NCCOc1ccccc1OCC(F)(F)F (stereo not given),Potency,[1],7.56 µM (active)
same,Potency,[3],inactive
same,Potency,[4],inactive
Cc1cnc(NC(=O)Nc2cc(Br)c(C)cc2OCC2CNCCO2)cn1 (stereo not given),Potency,[1],12 µM (active)
same,Potency,[2],0.649 µM (active)
same,Potency,[3],0.578 µM (active)
same,Potency,[4],inactive
C[C@H]1Oc2cc(cnc2N)-c2c(nn(C)c2C#N)CN(C)C(=O)c2ccc(F)cc21,Potency,[1],inactive
same,Potency,[4],inactive
CN(C)CC1CCOC1(c1ccccc1)c1ccccc1 (stereo not given),Potency,[1],2.24 µM (active)
same,Potency,[2],inactive
same,Potency,[3],inactive
same,Potency,[4],inactive
c1ccc(-c2csc(N3CCOCC3)n2)cc1,Potency,[1],inactive
same,Potency,[2],inactive
same,Potency,[3],inactive
same,Potency,[4],inactive
Cc1ccc(S(=O)(=O)Nc2ccccc2N2CCCCC2)s1,Potency,[1],inactive
same,Potency,[4],inactive
Cc1cc(C(=O)N2Cc3cnn(C)c3Nc3ccccc32)ccc1CNC(=O)N1CCC[C@H]1C(=S)N1CCCN(C)CC1,Potency,[1],inactive
same,Potency,[2],inactive
same,Potency,[3],inactive
same,Potency,[4],inactive
Cc1ccc(-c2ccc3c(ccc4sc5c(c43)NC[C@@H](C)NC5=O)n2)cn1,Potency,[1],inactive
same,Potency,[3],16.6 µM (active)
O=C(O)[C@H](Cc1ccc(Nc2nccc3ccncc23)cc1)NC1=C(Br)C(=O)C12CCCCC2,Potency,[1],inactive
same,Potency,[2],inactive
same,Potency,[3],inactive
same,Potency,[4],inactive
CCOCCOC(=O)/C=C/c1ccc(OC)cc1,Potency,[1],inactive
same,Potency,[4],inactive
CCc1cccc(CC)c1NC(=O)c1nn(C)c2c1CCc1cnc(Nc3ccc(C(=O)NC4CCN(C)CC4)cc3OC(F)(F)F)nc1-2,Potency,[1],9.28 µM (active)
same,Potency,[3],1.78 µM (active)
same,Potency,[4],inactive
COc1cc(Nc2nc3c(s2)CCCC3c2ccc(F)cc2)ccc1-n1cnc(C)c1 (stereo not given),Potency,[1],0.849 µM (active)
same,Potency,[2],11.5 µM (active)
same,Potency,[3],10.3 µM (active)
same,Potency,[4],inactive
CCN1CCN(Cc2ccc(NC(=O)c3ccc(C)c(NC(=O)c4cncc(-c5cccs5)c4)c3)cc2C(F)(F)F)CC1,Potency,[1],3.38 µM (active)
same,Potency,[2],45.9 nM (active) and 166 nM (active)
same,Potency,[3],51.5 nM (active) and 186 nM (active)
same,Potency,[4],inactive
CC1(C)CCC(C)(C)c2cc(C3(c4ccc(C(=O)O)cc4)OCCO3)ccc21,Potency,[1],inactive
same,Potency,[2],inactive
same,Potency,[3],inactive
same,Potency,[4],inactive
Cc1ncc(CCCN(C)C)cc1Nc1ncc2c(n1)-c1ccc(C(F)(F)F)cc1NC(=S)C2,Potency,[1],13.5 µM (active)
same,Potency,[2],0.0916 µM (active)
same,activity,[8],-3.05%
same,"activity change, negative = inhibition",[9],2.13%
same,activity,[10],-20.1%
same,activity,[11],-4.31%
same,Potency,[4],12.8 µM (active)
O=C(Nc1ccc(Cl)cc1F)c1ccccc1O,Potency,[6],9.52 µM (active)
CC(C)[C@@H]1C(=O)N(S(C)(=O)=O)[C@@H]2CCN(C(=O)/C=C/CN3CCCCC3)[C@H]21,Potency,[1],inactive
same,Potency,[2],inactive
same,Potency,[4],inactive
Cc1cc(OCc2nc(-c3ccccc3Cl)cs2)ccc1OCC(=O)O,Potency,[1],inactive
same,Potency,[2],inactive
same,Potency,[3],inactive
same,Potency,[4],inactive
CC(C)c1cccc2c(-c3ccccc3)cc(-c3ccc(-c4ccc(C(=O)O)cc4)[nH]3)nc12,Potency,[1],inactive
same,activity,[8],-3.32%
same,"activity change, negative = inhibition",[9],-5%
same,activity,[10],-16.3%
same,activity,[11],-5.01%
same,Potency,[4],inactive
CCCCNc1ccc(-c2ccc(CN3CCOCC3)cn2)c(NC2CCC(O)CC2)c1 (stereo not given),Potency,[13],inactive
same,Potency,[3],0.796 µM (active)
same,Potency,[4],inactive
Nc1nc2c(c(N3CCNCC3)n1)CCC1=C2[C@@H]2CCCC[C@@H]2O1,Potency,[1],19 µM (active)
same,Potency,[3],16.3 µM (active)
same,Potency,[4],inactive
COC(=O)[C@@]1(c2ccc(C)cc2)C[C@H]1CN1CCC(O)(c2ccccc2)CC1,Potency,[1],2.68 µM (active)
same,Potency,[5],inactive
same,Potency,[12],inactive
same,Potency,[4],inactive
COC(=O)N(C)c1c(N)nc(-c2nn(Cc3ccccc3F)c3ncccc23)nc1N,Potency,[6],23.9 µM (active)
same,Potency,[2],inactive
same,Potency,[3],inactive
same,Potency,[4],inactive
